Rows were chosen to be rich in hits. Some 6% of all compounds tested hit in one or more screens of this group.
D1 ag: activates the human D1 dopamine receptor; P21728; HEK293 T-REx D1 cells, calcium flux, agonist mode; activation, % at 2 µM; actives 1% (n = 360,000); in the data active means activation above about 30%; further: 0% is about no effect
Target sequence (P21728 whole entry, looked up): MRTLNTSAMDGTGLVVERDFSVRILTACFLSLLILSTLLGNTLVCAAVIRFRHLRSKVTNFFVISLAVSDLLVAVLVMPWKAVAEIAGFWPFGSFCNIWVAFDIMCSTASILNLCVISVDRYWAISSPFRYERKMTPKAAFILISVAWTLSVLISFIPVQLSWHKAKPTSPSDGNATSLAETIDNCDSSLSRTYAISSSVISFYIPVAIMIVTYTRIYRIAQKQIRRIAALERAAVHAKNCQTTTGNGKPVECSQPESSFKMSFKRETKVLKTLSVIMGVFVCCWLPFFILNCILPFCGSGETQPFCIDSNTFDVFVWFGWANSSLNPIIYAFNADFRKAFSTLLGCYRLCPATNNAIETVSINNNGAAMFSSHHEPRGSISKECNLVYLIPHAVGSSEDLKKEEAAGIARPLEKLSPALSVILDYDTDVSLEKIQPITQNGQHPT
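Inducible HEK293 T-REx D1 cells, force-coupled to calcium signalling, were plated at 4000 cells/well with tetracycline and held overnight at 30 C. After no-wash calcium dye loading, compound-evoked calcium rise over 180 s flagged agonists.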
D1 antagonist: blocks dopamine activation of the human D1 receptor | HEK293 TREx D1 cells, calcium flux, dopamine EC80; stronger effect = lower value | activity change, negative = inhibition, % at 10 µM | actives 3.2% (n = 360,000) | AID 504652; in the data active means activity change below about -30%; further: on the % scale 0 is the no-effect control and ±100 the full control effect
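Allosteric or orthosteric antagonism assessed as attenuation of the calcium response to EC80 dopamine, added 180 s after compound, in induced HEK293 Trex D1 cells loaded with no-wash calcium dye.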
DRD3 antagonist: blocks the human D3 dopamine receptor; P35462; D3R cells, DiscoveRx beta-arrestin luminescence, antagonist mode; stronger effect = lower value; max response, negative = inhibition, %; actives 2.5% (n = 360,000); AID 652054; in the data active means max response below about -50%; inconclusive means no clear call, values can overlap the other calls; further: on the % scale 0 is the no-effect control and ±100 the full control effect
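Cells expressing the human receptor were seeded at 1500 cells/well, incubated overnight at 37 degrees C in 5% CO2, then exposed to library compounds with dopamine controls for 90 minutes at 37 degrees C before luminescent detection.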
D1 potentiator: human D1 dopamine receptor positive modulation; P21728; HEK293 TREx D1 cells, calcium flux, dopamine EC20 potentiation; potentiation, % at 10 µM; actives 0.036% (n = 360,000); AID 504651; in the data active means potentiation above about 30%; further: 0% is about no effect
DRD3 agonist: activates the human D3 dopamine receptor; P35462; D3R DiscoveRx beta-arrestin cells, luminescence, 90 min; max activation, %; actives 0.58% (n = 410,000); AID 652048; in the data active means max activation above about 30%; further: 0% is about no effect
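Cells at 1500/well, incubated overnight, then treated with pinned compounds (dopamine as control) for 90 min at 37 degrees C. DiscoveRx reagent added for 30 - 60 minutes at room temperature; luminescence read.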
Chronic BCR inh: chronic active BCR signaling inhibition | ABC-DLBCL IkBa-CBG/CBR reporter, luminescence ratio, 4 h | Potency, µM (series often up to 46.1 µM), without a hit: top-dose activity change, negative = inhibition, hits mostly inhibitors | actives 0.05% (n = 340,000) | AID 493014; active means well fitted inhibition curve with a large enough effect in the signal ratio, with a control signal flat, not every such curve was filed as active; inconclusive means small, poorly fitted or top-dose-only effect, or effect the other way, or a change in a side signal; the % refers to the signal ratio;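 further: potency means the concentration at half of the fitted maximal effect; plate controls were basal doxycycline-induced cells for no effect and cells given 10 µM MG132 for full effect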
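Concentration-response series (up to 46 uM) were applied to TMD8 dual-reporter cells for 4 h at 37C with doxycycline. Green/red ratio, after filter-overlap correction, defined %Activity; red signal alone was normalised to basal cells and zero luminescence.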
* hit, by the source's call; ? = inconclusive; / = no result shown; ! = repeats disagree.

SMILES	D1 ag	D1 antagonist	DRD3 antagonist	D1 potentiator	DRD3 agonist	Chronic BCR inh
Cc1ccc(N2CCN(C(=S)c3ccc(N(C)C)cc3)CC2)cc1	1	-11	-24	-4	-6	-14%
N#CC1=C(N)N(c2ccccc2)C(c2cccc([N+](=O)[O-])c2)C1(C#N)C#N (stereo unspecified)	-1	-30*	18	-10	1	?
O=c1oc2ccccc2c(Nc2ccc(Cl)cc2)c1[N+](=O)[O-]	33*	-4	15	-11	6	?
COc1ccc(NC(=O)CCCN2C(=O)CCC2=O)cc1Cl	-2	7	-13	1	3	-2%
CCOC(=O)C(CCCOc1cccc(OC)c1)C(=O)OCC	10	-34*	-9	0	-3	3%
COc1cc2[nH]c(C)c(-c3ccccc3)c(=O)c2cc1Cl	/	/	0	/	-12	/
COc1ccc(-c2nc(CN3CCC(C(=O)NCc4ccc(F)cc4)CC3)c(C)o2)cc1OC	0	-1	/	-3	3	/
CCOc1ccc(CCNC(=O)CSc2nnnn2-c2ccccc2Cl)cc1OCC	1	2	/	-5	-17	/
COc1cc(NC(=O)C/C(C)=N/NC(=O)c2cccc(O)c2)c(OC)cc1Cl	2	-7	-51*	3	-17	?
O=c1[nH]ncc2c3ccccc3n(Cc3ccccc3)c12	/	/	-6	/	0	?
Cc1ccc(NC(=O)C(c2ccccc2)C2CCCC2)cc1 (stereo unspecified)	7	-34*	5	-10	4	11%
CCN(CC)Cc1c(O)ccc2c(-c3ccccc3)cc(=O)oc12	3	-31*	-10	-13	2	1%
CC(OC(=O)CCN=C1NS(=O)(=O)c2ccccc21)C(=O)Nc1ccccc1F (stereo unspecified)	9	1	-7	2	4	-6%
CCOc1ccc(C2=Nn3c(nnc3-c3ccco3)SC2)cc1	1	-31*	-23	-4	1	-1%
CCOC(=O)c1ccc(N2C(=O)c3[nH]nc(-c4ccc(OCC)cc4)c3C2c2cccs2)cc1 (stereo unspecified)	4	6	/	4	3	/
Clc1ccc2c(NCCNC3CCCCC3)ccnc2c1	/	/	-98*	/	-20	/
O=C(CNC(=O)c1nc[nH]c1C(=O)NCc1ccccc1)OCc1ccccc1	2	0	80	0	21	-22%
COCCCn1c(=O)c2sccc2n2c(CCCC(=O)Nc3cccc(OC)c3)nnc12	0	-12	/	-3	15	/
CC(C)(c1ccccc1)c1ccc(OCC(O)CNC2CCN(Cc3ccccc3)CC2)cc1 (stereo unspecified)	67*	20	?	4	-15	?
COc1ccc(C(CNC(=O)C(C)Oc2ccc(Br)cc2)N2CCOCC2)cc1 (stereo unspecified)	0	-4	-69*	-8	-28	0%
O=C(Cc1cccs1)N1CCN(c2cccc(Cl)c2)CC1	1	11	39	-2	-4	-1%
Cc1ccsc1CNC(=O)C1(C)CCCN1CC(C)C (stereo unspecified)	/	/	18	/	0	/
O=C(CCl)Nc1ccccc1Sc1ccc(Cl)cc1	2	-10	?	-1	-4	?
O=C(Nc1nc2cc3c(cc2s1)OCCO3)C1=COCCO1	3	4	-19	2	-6	?
O=C(CSc1nc2ccccc2n1CC(=O)Nc1ccc(F)cc1F)Nc1ccc(F)cc1	4	9	/	0	2	/
SMILES	D1 ag	D1 antagonist	DRD3 antagonist	D1 potentiator	DRD3 agonist	Chronic BCR inh
COCc1cc(C)nc(N2CCNCC2)c1C#N	0	1	-56*	-9	-7	?
O=S(=O)(NCCc1ccccc1)c1ccc(N2CCCCS2(=O)=O)cc1	8	-7	/	1	2	/
COc1ccc(C(c2nnnn2-c2ccc(OC)cc2)N2CCN(C/C=C/c3ccccc3)CC2)cc1 (stereo unspecified)	/	/	-89*	/	-14	/
COC(=O)c1cc2oc(C)cc2n1CC(=O)Nc1ccc(C(C)C)cc1	1	2	/	-3	5	/
COC1CCN(C(=O)c2ccc(OC3CCN(CCc4ccccc4)CC3)cc2)CC1	1	-5	3	-2	-10	12%
CCn1nc(C)c(CN2CCC(C(=O)Nc3cccc(-c4cccc(F)c4)c3)CC2)c1C	37*	-20	?	-4	0	?
CC(C)(C)[C@@H]1COC(=O)[C@H](Cc2ccc(F)cc2)CC/C=C\C[C@H](CC(=O)N(CCO)Cc2ccccc2)C(=O)N1	/	/	-14	/	4	2%
COCCNC(=O)c1ccc2nc(CCc3ccccc3)oc2c1	2	-36*	/	-5	8	/
O=C(c1ccccc1)c1ccc(OCCn2cnc3ccccc3c2=O)cc1	2	-29	5	-6	2	-9%
Cc1cc(S(=O)(=O)NCCCN2CCOCC2)ccc1F	2	4	-29	0	-9	-3%
Cn1c(N)c(C(=O)COC(=O)/C=C/c2ccc(F)cc2)c(=O)n(C)c1=O	9	-5	6	1	0	9%
CCCNC(=O)C1(C)CCCN(Cc2ccc3c(c2)OCO3)C1 (stereo unspecified)	/	/	-55*	/	-11	/
COc1ccc(/C(C)=N/NC(=O)c2nnn(-c3nonc3N)c2-c2ccccc2)cc1	50*	30	1	-5	4	?
C=C(C)CN(CC)C(=O)COc1ccc(S(=O)(=O)Nc2ccc(OC)cc2)cc1	52*	-28	0	-7	-1	0%
Cc1ccccc1N1C(=O)c2cccc3c(N(C)CCO)ccc(c23)C1=O	86*	-7	-7	-8	2	-12%
COC(=O)C1Cc2ccccc2CN1S(=O)(=O)c1ccc(F)cc1 (stereo unspecified)	0	-36*	?	-3	-3	2%
Cc1ccc2nc(-c3ccc(NC(=S)NCCC(C)C)cc3)sc2c1	/	/	18	/	0	/
Cc1cc(N/C(=N/S(=O)(=O)c2ccc(F)cc2)c2ccccc2)n(-c2ccccc2)n1	1	-15	3	-9	-3	-4%
CCc1ccc(-n2nc(C)c3c(C(=O)N4CCN(c5ccccc5)CC4)cc(C)nc32)cc1	1	-36*	/	-1	12	/
Cn1c(=O)oc2cc(S(=O)(=O)N3CCC(C(=O)Nc4ccc(F)c(Cl)c4)CC3)ccc21	4	-52*	/	-5	-10	/
COc1ccc(OCC(O)CNCc2ccco2)cc1 (stereo unspecified)	4	6	0	1	-8	0%
CC(Sc1nnc(-c2ccco2)n1C)C(=O)NC1CCCC1 (stereo unspecified)	1	-6	8	-2	-5	0%

Screening results deposited in PubChem BioAssay by National Center for Advancing Translational Sciences (NCATS).
